Reference: the supplement of paper PMC10849652
About 7,900 targets were measured; listed, in parts, are those with a hit and a random draw of the rest. About 0.6% of all pairs of compound and target were hits. A number with no mark means an inactive call.

Tests used:
Experiment in all cases: log2 fold change, soluble protein after heating vs DMSO (PISA); higher = thermal stabilisation; K562 cells, 10 uM, 30 min; active = over 0.2 and 3.5 SD of the protein, either way, in both replicates (recomputed)
[1] = compound: NC(=O)Nc1cc(-c2cccc(F)c2)sc1C(=O)N[C@H]1CCCNC1
Procedure, shortened: (§1)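 Values are thermal stability changes relative to control samples and are taken from duplicates. They are stated as log2 fold changes. Before quantification by TMTpro 16plex LC-MS/MS with equalised channel sums, K562 cells at 2×10^6 cells/mL were treated with 10 μM compound for 30 min, heated in aliquots for 3 min across 48°C-58°C, pooled, extracted in PBS with 0.5% NP-40 at 4°C, and centrifuged at 21,000xg for 90 min to give the soluble supernatant.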

[2] = compound: NC(=O)c1cnc(N[C@@H]2CCCC[C@@H]2N)nc1Nc1cccc(-n2nccn2)c1
Procedure, shortened: as §1

[3] = compound: NC1(c2ccc(-c3nc4ccn5c(=O)[nH]nc5c4cc3-c3ccccc3)cc2)CCC1
Procedure, shortened: as §1

[4] = compound: NCC(=O)Nc1ccc(-n2nc(C(F)(F)F)cc2-c2ccc3c(ccc4ccccc43)c2)cc1
Procedure, shortened: as §1

[5] = compound: Nc1ccccc1NC(=O)c1ccc(CNC(=O)OCc2cccnc2)cc1 [entinostat]
Procedure, shortened: as §1

[6] = compound: O=C(CCCCCCC(=O)Nc1ccccc1)NO [vorinostat]
Procedure, shortened: as §1

[7] = compound: O=C(CCCCCCNC(=O)c1cnc(N(c2ccccc2)c2ccccc2Cl)nc1)NO [citarinostat]
Procedure, shortened: as §1

[8] = compound: O=C(O)c1ccc2c(c1)nc(Nc1cccc(Cl)c1)c1ccncc12 [silmitasertib]
Procedure, shortened: as §1

[9] = compound: O=C1NC(=O)C(c2cnc3ccccn23)=C1c1cn2c3c(cc(F)cc13)CN(C(=O)N1CCCCC1)CC2
Procedure, shortened: as §1

[10] = compound: c1cc(OCCN2CCCCC2)cc(-c2n[nH]c3ccc(-c4nnc[nH]4)cc23)c1
Procedure, shortened: as §1

Sequence of UniProt Q969S8 (Q969S8 whole entry, looked up): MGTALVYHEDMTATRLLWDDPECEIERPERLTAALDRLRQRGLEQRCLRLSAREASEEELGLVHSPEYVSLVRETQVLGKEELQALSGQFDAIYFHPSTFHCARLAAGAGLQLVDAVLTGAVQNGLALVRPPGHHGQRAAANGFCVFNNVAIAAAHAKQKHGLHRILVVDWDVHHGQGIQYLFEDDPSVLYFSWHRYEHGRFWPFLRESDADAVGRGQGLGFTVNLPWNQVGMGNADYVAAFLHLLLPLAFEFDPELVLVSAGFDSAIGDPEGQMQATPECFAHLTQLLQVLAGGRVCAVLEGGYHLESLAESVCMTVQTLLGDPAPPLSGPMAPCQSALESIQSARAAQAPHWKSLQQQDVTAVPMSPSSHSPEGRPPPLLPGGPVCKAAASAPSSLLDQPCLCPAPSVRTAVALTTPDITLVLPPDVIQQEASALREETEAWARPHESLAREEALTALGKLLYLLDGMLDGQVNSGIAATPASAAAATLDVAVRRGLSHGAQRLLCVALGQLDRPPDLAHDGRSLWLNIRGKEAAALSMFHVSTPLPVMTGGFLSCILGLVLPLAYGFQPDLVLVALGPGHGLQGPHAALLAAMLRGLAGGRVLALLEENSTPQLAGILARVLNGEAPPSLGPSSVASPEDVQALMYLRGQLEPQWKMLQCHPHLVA
Sequence of UniProt P48507 (P48507 whole entry, looked up): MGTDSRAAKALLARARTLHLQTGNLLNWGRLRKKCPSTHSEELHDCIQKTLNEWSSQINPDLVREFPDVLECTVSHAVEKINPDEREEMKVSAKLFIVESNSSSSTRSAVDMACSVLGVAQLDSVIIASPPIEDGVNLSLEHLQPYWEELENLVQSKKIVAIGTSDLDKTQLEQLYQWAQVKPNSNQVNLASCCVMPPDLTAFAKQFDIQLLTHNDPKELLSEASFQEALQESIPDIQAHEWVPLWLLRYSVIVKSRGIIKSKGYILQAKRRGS
Sequence of UniProt Q96SL8 (Q96SL8 whole entry, looked up): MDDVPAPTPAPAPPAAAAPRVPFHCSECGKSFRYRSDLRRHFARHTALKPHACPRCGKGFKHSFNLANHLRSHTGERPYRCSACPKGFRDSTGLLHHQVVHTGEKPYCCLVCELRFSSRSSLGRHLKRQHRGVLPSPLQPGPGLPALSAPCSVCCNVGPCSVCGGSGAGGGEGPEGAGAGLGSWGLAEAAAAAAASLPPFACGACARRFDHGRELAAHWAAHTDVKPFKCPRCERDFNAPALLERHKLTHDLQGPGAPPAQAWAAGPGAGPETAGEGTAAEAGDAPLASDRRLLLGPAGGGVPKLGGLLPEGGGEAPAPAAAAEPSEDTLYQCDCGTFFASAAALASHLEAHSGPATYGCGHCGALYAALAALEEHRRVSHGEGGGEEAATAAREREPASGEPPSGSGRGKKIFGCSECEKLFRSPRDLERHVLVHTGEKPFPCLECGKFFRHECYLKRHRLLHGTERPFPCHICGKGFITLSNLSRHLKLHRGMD
Sequence of UniProt P62879 (P62879 whole entry, looked up): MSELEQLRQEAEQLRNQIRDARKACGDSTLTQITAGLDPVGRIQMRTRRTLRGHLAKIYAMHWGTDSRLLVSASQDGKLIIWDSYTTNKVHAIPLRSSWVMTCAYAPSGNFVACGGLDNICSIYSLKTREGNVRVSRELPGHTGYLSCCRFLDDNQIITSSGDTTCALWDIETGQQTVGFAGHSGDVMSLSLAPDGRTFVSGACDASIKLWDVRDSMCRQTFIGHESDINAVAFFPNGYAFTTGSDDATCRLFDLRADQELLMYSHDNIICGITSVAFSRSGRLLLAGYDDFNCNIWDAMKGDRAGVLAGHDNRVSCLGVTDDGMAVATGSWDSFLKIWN
Sequence of UniProt Q16774 (Q16774 whole entry, looked up): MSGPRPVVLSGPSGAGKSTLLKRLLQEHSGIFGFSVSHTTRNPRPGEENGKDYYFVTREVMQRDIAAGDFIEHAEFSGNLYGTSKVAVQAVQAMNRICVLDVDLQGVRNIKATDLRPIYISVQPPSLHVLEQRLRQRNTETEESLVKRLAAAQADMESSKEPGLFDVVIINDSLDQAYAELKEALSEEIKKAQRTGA
Sequence of UniProt P51570 (P51570 whole entry, looked up): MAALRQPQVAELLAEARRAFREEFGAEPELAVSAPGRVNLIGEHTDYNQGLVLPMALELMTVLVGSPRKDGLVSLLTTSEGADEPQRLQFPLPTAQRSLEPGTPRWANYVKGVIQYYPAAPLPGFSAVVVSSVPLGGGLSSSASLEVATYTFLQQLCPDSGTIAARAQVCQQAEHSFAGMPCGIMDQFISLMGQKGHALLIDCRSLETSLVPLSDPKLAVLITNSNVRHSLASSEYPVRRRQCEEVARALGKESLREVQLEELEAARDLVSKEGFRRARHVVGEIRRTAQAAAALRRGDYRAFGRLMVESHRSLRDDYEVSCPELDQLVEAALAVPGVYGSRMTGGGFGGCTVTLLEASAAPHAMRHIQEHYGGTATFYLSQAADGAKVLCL
Sequence of UniProt P52789 (P52789 whole entry, looked up): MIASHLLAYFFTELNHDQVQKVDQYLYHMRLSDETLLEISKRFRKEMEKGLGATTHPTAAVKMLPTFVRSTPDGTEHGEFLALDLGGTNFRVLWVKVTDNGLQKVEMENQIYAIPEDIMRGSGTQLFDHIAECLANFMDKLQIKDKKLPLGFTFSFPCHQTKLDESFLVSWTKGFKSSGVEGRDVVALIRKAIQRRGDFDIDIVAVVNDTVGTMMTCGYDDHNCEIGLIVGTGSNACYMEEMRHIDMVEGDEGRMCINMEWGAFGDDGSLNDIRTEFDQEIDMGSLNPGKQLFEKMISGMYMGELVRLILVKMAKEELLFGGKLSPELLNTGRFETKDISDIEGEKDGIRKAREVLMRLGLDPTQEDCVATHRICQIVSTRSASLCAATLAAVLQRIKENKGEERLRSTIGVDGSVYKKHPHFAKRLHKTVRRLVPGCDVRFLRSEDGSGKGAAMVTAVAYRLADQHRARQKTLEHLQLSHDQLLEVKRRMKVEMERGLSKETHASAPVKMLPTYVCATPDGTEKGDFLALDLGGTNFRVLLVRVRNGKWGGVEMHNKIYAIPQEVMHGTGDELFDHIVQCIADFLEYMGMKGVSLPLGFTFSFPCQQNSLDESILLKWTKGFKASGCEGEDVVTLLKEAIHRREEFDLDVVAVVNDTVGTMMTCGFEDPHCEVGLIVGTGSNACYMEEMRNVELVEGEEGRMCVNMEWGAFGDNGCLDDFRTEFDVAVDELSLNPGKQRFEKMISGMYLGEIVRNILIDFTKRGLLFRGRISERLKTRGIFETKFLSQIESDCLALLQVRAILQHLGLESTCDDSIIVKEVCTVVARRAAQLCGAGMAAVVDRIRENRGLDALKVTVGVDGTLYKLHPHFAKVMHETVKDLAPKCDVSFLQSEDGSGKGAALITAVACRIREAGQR
Sequence of UniProt Q6P3S6 (Q6P3S6 whole entry, looked up): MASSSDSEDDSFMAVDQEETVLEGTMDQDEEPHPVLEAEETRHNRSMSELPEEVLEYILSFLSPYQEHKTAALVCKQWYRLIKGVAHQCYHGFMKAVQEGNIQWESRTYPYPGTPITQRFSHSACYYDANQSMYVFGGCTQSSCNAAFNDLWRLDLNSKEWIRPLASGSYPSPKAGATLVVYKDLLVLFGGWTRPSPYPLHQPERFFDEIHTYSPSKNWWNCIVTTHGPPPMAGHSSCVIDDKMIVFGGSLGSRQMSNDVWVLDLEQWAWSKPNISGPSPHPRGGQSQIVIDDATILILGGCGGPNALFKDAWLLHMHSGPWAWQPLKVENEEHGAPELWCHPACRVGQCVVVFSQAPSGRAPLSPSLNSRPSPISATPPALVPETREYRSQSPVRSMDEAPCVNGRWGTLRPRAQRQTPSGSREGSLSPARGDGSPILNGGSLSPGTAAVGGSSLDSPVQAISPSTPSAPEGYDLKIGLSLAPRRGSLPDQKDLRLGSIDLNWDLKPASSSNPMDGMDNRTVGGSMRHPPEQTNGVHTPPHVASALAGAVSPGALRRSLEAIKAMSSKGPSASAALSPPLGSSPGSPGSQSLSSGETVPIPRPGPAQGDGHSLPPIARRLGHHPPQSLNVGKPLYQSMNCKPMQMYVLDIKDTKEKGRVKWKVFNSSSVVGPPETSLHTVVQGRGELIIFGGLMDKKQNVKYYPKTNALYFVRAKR
Sequence of UniProt P52655 (P52655 whole entry, looked up): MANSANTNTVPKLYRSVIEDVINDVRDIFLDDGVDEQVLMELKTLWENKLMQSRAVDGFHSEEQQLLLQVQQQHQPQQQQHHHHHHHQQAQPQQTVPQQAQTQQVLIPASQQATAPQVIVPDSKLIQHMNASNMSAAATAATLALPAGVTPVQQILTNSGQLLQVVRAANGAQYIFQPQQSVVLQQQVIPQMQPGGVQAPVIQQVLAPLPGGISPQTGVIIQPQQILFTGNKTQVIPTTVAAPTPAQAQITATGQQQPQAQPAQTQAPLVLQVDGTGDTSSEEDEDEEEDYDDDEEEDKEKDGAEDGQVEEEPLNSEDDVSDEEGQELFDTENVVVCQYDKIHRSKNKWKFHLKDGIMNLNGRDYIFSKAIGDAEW
Sequence of UniProt P21695 (P21695 whole entry, looked up): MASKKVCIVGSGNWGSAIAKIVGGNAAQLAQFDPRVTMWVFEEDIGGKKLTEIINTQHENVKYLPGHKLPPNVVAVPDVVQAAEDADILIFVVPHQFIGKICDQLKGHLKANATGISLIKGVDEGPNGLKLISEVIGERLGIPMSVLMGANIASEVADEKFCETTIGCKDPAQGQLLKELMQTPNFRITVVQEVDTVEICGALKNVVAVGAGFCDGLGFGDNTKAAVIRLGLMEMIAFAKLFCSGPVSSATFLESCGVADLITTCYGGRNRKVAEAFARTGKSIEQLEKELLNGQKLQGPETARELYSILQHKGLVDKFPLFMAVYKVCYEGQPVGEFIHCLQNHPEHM
Sequence of UniProt Q92522 (Q92522 whole entry, looked up): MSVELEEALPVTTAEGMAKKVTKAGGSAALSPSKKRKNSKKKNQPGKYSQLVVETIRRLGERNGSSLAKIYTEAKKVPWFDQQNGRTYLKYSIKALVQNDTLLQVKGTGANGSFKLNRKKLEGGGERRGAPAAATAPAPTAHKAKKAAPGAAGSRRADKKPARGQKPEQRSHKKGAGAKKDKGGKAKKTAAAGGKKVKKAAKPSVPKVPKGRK

Target | log2 fold change [1] | log2 fold change [2] | log2 fold change [3] | log2 fold change [4] | log2 fold change [5] | log2 fold change [6] | log2 fold change [7] | log2 fold change [8] | log2 fold change [9] | log2 fold change [10]
GLIPR2 (UniProt Q9H4G4) | -0.038 | -0.058 | -0.101 | -0.071 | 0.058 | 0.032 | -0.029 | 0.112 | -0.017 | -0.037
GSTP1 (UniProt P09211) | -0.044 | -0.01 | -0.056 | 0.001 | -0.006 | -0.012 | 0.034 | -0.038 | -0.005 | -0.013
GALK1 isoform 2 (UniProt P51570) | 0.357 (active) | 0.066 | -0.087 | 0.141 | 0.171 | 0.094 | 0.111 | -0.063 | 0.049 | 0.11
GPD1 (UniProt P21695) | 0.067 | 0 | 0.059 | -0.067 | -0.068 | -0.035 | – | -0.16 | -0.157 | –
FCHO1 (UniProt O14526) | -0.001 | -0.21 | -0.119 | 0.054 | -0.032 | – | -0.086 | -0.24 | -0.102 | 0.302
HDAC6 (UniProt Q9UBN7) | 0.002 | -0.04 | 0.054 | 0.001 | -0.053 | 0.86 (active) | 0.747 (active) | 0.009 | 0.004 | 0.064
GOLGB1 isoform 2 (UniProt Q14789) | 0.106 | -0.062 | -0.044 | 0.026 | 0.024 | -0.019 | -0.008 | 0.009 | 0.039 | 0.167
GUK1 isoform 2 (UniProt Q16774) | -0.126 | -0.029 | -0.059 | -0.064 | 0.065 | -0.002 | 0.031 | 0.044 | -0.094 | 0.122
GATA1 (UniProt P15976) | 0.009 | 0.012 | -0.018 | 0.059 | -0.084 | -0.164 | -0.166 | 0.065 | -0.039 | -0.096
GCLM (UniProt P48507) | -0.028 | 0.073 | -0.088 | -0.075 | 0.093 | 0.051 | 0.074 | 0.077 | -0.022 | -0.004
HSPA8 (UniProt P11142) | -0.006 | 0.011 | 0.018 | 0.012 | -0.009 | -0.01 | -0.026 | -0.015 | 0.003 | -0.034
GNB2 (UniProt P62879) | -0.073 | -0.012 | 0.022 | -0.014 | -0.037 | -0.047 | -0.01 | 0.028 | -0.075 | -0.049
HK2 (UniProt P52789) | 0.003 | -0.012 | -0.059 | 0.016 | 0.022 | 0.048 | 0.046 | -0.021 | -0.065 | -0.059
GAB2 (UniProt Q9UQC2) | -0.087 | -0.268 | -0.081 | 0.018 | 0.127 | 0.151 | 0.182 | -0.175 | -0.095 | -0.21
GTF2A1 (UniProt P52655) | -0.029 | 0.249 | 0.01 | 0.093 | -0.116 | -0.031 | -0.035 | 0.004 | -0.028 | 0.016
GALNT2 (UniProt Q10471) | 0 | -0.042 | -0.125 | 0.002 | -0.018 | 0.033 | 0.064 | -0.021 | -0.034 | 0.005

Target | log2 fold change [1] | log2 fold change [2] | log2 fold change [3] | log2 fold change [4] | log2 fold change [5] | log2 fold change [6] | log2 fold change [7] | log2 fold change [8] | log2 fold change [9] | log2 fold change [10]
FMC1 (UniProt Q96HJ9) | 0.01 | -0.044 | -0.011 | 0.013 | -0.042 | -0.054 | 0.044 | 0.006 | -0.012 | -0.053
HP1BP3 (UniProt Q5SSJ5) | 0.026 | -0.057 | 0.043 | -0.034 | 0.025 | 0.132 | 0.113 | -0.048 | 0.067 | -0.023
HMGB3 (UniProt O15347) | 0.025 | 0.153 | 0.143 | 0.136 | -0.032 | -0.044 | -0.159 | -0.068 | -0.043 | 0.146
FOXK1 (UniProt P85037) | 0.497 | 0.201 | 0.38 | 0.096 | 0 | -0.15 | 0.023 | 0.512 | -1.33 (active) | -0.031
FBXO42 (UniProt Q6P3S6) | -0.048 | -0.087 | -0.176 | 0.061 | -0.028 | -0.03 | -0.001 | 0.006 | 0.013 | -0.026
HDGFL2 (UniProt Q7Z4V5) | -0.273 (active) | -0.05 | -0.022 | -0.052 | -0.139 | 0.024 | -0.032 | 0.033 | -0.093 | -0.018
H1FX (UniProt Q92522) | 0.248 | 0.165 | 0.153 | 0.118 | -0.072 | 0 | -0.122 | 0.078 | 0.227 | -0.12
HMG20A (UniProt Q9NP66) | 0 | 0.126 | -0.054 | -0.056 | 0.064 | 0.09 | 0.072 | 0.069 | 0 | -0.167
ICMT (UniProt O60725) | 0.031 | -0.153 | -0.233 | -0.079 | 0.007 | – | -0.034 | 0.022 | -0.013 | -0.016
HDAC1 (UniProt Q13547) | -0.015 | 0.128 | -0.017 | 0.006 | – | 1.79 (active) | 1.52 (active) | 0.06 | -0.03 | 0.003
GBA2 (UniProt Q9HCG7) | -0.008 | -0.006 | -0.108 | -0.129 | -0.023 | – | -0.332 | 0.124 | -0.027 | -0.211
HNRNPK isoform 3 (UniProt P61978) | -0.06 | – | 0.052 | -0.182 | 0.023 | 0.035 | -0.009 | 0.028 | 0.159 | -0.102
FIZ1 (UniProt Q96SL8) | 0.026 | – | 0.097 | 0.061 | -0.257 | 0.044 | -0.12 | -0.103 | 0.06 | 0.041
HDAC10 (UniProt Q969S8) | – | 0.061 | -0.076 | -0.033 | – | 0.208 | 0.062 | -0.271 | – | -0.09
HS1BP3 (UniProt Q53T59) | -0.059 | -0.075 | – | 0.027 | -0.05 | – | 0.115 | – | -0.016 | 0.108
